# In the supplement of paper PMC6555819:
# Test system: FXR:RXRa (NR concentration 270 nM, RXRa partner concentration 90 nM)
# Experiment: PBM binding z-score (relative to random genomic background probes); higher = stronger binding; sequences stand for … in GC…GCGATTGACAGCGTAGAATGAAGG
# Procedure, shortened: (§1)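 On custom Agilent 4×180K arrays, double-stranded probes with 34-nt variable regions carried direct-repeat seeds, single-nucleotide variants, half-site ablations or random human genomic background. Ligand-free nuclear receptor dimers were applied for 1 h, and binding was read with antibodies against each partner (one per run). Binding z-scores come from regression-normalized fluorescence, with the random background probes as reference.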
row,Sequence,PBM binding z-score
1,GCTAGTTGGTCAGTAAATGGTCACACACCGGTCG,0.041
2,AGCTCTAGGTAAAAGTTCAGTGAATCCCGAGGAT,0.542
3,TAGCCTAGGTCATTCAGGGGCCAGTATGGAAAGC,4.71
4,TAGCCTAGGTCATAGGCCAGTATACCACGCGAAC,4.26
5,CAATCTAGGTCAAAGGTCAAAGTCGAGCCAACCA,8.46
6,AGACAAAGTTCAGGACGAGGTAACGTAAAGCACG,4.35
7,CCTGCTAGTTCATGGTCAGCTAATCTACAGTATG,-0.0312
8,TCTCGGAGGACACGAAAAGTCAGAGCTCGACATC,0.557
9,TGACTGAGGTTAAAGATCAGGGAACGTGGCGTCG,2.91
10,TATACAGGGTCTAAGGCCAGAGTACGAATGTCGA,0.41
11,ATCTGTAGGTTATCGGGTCATTCAGTTTGCGCAT,3.02
12,GCTGCTCGGTCAACTGATGGTCAGCTAAAGCTCG,0.704
13,CCTTACAGGTCACGAGGTTATAGCACGACGAGCG,7.41
14,GCTGCTAGGTCGACTGATGGTCAGCTAAAGCTCG,-0.376
15,TAGCCTAAGTCATGGGCCAGTATACCACGCGAAC,-0.178
16,CAAACTAGGTCAAAGGTCAAAGCCGAGCCAACCA,8.47
17,TCTAGTTGGTCAAAGGCCACACACTCGAAATGCG,0.691
18,AGATTGAGGTTACCAAAGATCAGGGAAACGCTTG,2.33
19,CCTAGCAGGCCACGGTCACTCAAGCATTTCGCTT,0.26
20,AGAATGAGGTTACCAGAGATCAGGGAAACGCTTG,2.17

row,Sequence,PBM binding z-score
1,CCTACTGGGCCAATGTCATTGATCAGTCAAAGCA,-0.931
2,CCTACTGGGCCAACAAGGTCATTGATGCCGATAA,2.09
3,CCTACTGGGCGATTCAGAGGTCATTGATCATATG,2.02
4,CGTCCAACGTCAGCAGGTCAGTGAAAGCGACGTG,-0.27
5,GGTACGAGGGCAAAGTTGATAGCATCTGTCGACG,1.46
6,CCTAGTTGGTCAAGGTCTCACACGCTATAGGTAC,0.271
7,ATATGTAGGTTACATCCGGGTCTTTCAGGCTATG,0.415
8,AGTCAAAGTTCAGTAGGTAACGTAAGATTCAGCT,2.64
9,CAAACTAGGTCACGAAAGGTCAAATTCGAATGAC,7.71
10,CATACAGGGTAAGCTAGGCCAGAGTAGGGACGGC,0.167
11,CCTGCTAGTTCAATGGTCAGCTAAAGCAGCTCGC,-0.115
12,CCTAGTTGGTCAGGTGGTCACACACCGGATATGA,0.558
13,TAGCCTAGGTCATTGGACCAGTATAGTACGCATC,4.61
14,CCTGCTAGGTCAATGGTCAGCTAAAGCAGCTCGC,3.01
15,GCTGCTAGGTCAACTGATGGTCAGCTAGAGCTCG,3.85
16,ATCGAAAGGTGGACGAGGTGAGTATACACCGTTT,0.217
17,CCCGCTAGGTCATGGTCAGCTAATCTACAGTATG,3.68
18,CCAGACAGGTGAAAGGTAACTCACTCTGGTACGC,1.02
19,CCTAGCAGACCAATCTGGGTCACTCAAGGCTTGA,0.219

# Test system: LXRa:RXRa (NR concentration 270 nM, RXRa partner concentration 90 nM)
# Experiment: as above
# Procedure, shortened: as §1
row,Sequence,PBM binding z-score
1,GCTAGTTGGTCAGTAAATGGTCACACACCGGTCG,-0.126
2,AGCTCTAGGTAAAAGTTCAGTGAATCCCGAGGAT,0.948
3,TAGCCTAGGTCATTCAGGGGCCAGTATGGAAAGC,3.88
4,TAGCCTAGGTCATAGGCCAGTATACCACGCGAAC,3.46
5,CAATCTAGGTCAAAGGTCAAAGTCGAGCCAACCA,7.47
6,AGACAAAGTTCAGGACGAGGTAACGTAAAGCACG,3.92
7,CCTGCTAGTTCATGGTCAGCTAATCTACAGTATG,0.212
8,TCTCGGAGGACACGAAAAGTCAGAGCTCGACATC,0.0964
9,TGACTGAGGTTAAAGATCAGGGAACGTGGCGTCG,2.35
10,TATACAGGGTCTAAGGCCAGAGTACGAATGTCGA,0.239
11,ATCTGTAGGTTATCGGGTCATTCAGTTTGCGCAT,3.6
12,GCTGCTCGGTCAACTGATGGTCAGCTAAAGCTCG,0.751
13,CCTTACAGGTCACGAGGTTATAGCACGACGAGCG,5.59
14,GCTGCTAGGTCGACTGATGGTCAGCTAAAGCTCG,-0.522
15,TAGCCTAAGTCATGGGCCAGTATACCACGCGAAC,-0.0929
16,CAAACTAGGTCAAAGGTCAAAGCCGAGCCAACCA,7.19
17,TCTAGTTGGTCAAAGGCCACACACTCGAAATGCG,0.811
18,AGATTGAGGTTACCAAAGATCAGGGAAACGCTTG,6.22
19,CCTAGCAGGCCACGGTCACTCAAGCATTTCGCTT,0.128
20,AGAATGAGGTTACCAGAGATCAGGGAAACGCTTG,6.18

row,Sequence,PBM binding z-score
1,CCTACTGGGCCAATGTCATTGATCAGTCAAAGCA,-0.71
2,CCTACTGGGCCAACAAGGTCATTGATGCCGATAA,2.49
3,CCTACTGGGCGATTCAGAGGTCATTGATCATATG,3.68
4,CGTCCAACGTCAGCAGGTCAGTGAAAGCGACGTG,-0.136
5,GGTACGAGGGCAAAGTTGATAGCATCTGTCGACG,1.03
6,CCTAGTTGGTCAAGGTCTCACACGCTATAGGTAC,0.379
7,ATATGTAGGTTACATCCGGGTCTTTCAGGCTATG,2.91
8,AGTCAAAGTTCAGTAGGTAACGTAAGATTCAGCT,3.04
9,CAAACTAGGTCACGAAAGGTCAAATTCGAATGAC,8.3
10,CATACAGGGTAAGCTAGGCCAGAGTAGGGACGGC,0.793
11,CCTGCTAGTTCAATGGTCAGCTAAAGCAGCTCGC,0.171
12,CCTAGTTGGTCAGGTGGTCACACACCGGATATGA,0.139
13,TAGCCTAGGTCATTGGACCAGTATAGTACGCATC,3.73
14,CCTGCTAGGTCAATGGTCAGCTAAAGCAGCTCGC,2.21
15,GCTGCTAGGTCAACTGATGGTCAGCTAGAGCTCG,2.95
16,ATCGAAAGGTGGACGAGGTGAGTATACACCGTTT,-0.178
17,CCCGCTAGGTCATGGTCAGCTAATCTACAGTATG,2.72
18,CCAGACAGGTGAAAGGTAACTCACTCTGGTACGC,0.665
19,CCTAGCAGACCAATCTGGGTCACTCAAGGCTTGA,0.374
